HEK293 cAMP ctrl – counter-screen for TSHR agonists: cAMP increase in parental HEK293; parental HEK293 CNG cAMP sensor, membrane potential fluorescence; Potency, µM (series often up to 57.1 µM), for the others: at the top dose activation, most hits filed as activators; 73,000 compounds, 2.5% hits; AID 938; also: % of control where 0% means no effect; nearly all actives have a fitted effect of over 55% in size
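Parental HEK 293 cells stably expressing a cAMP-gated CNG channel were loaded with membrane potential dye containing 100 uM RO 20-1724 for 60 min. Compound added for 30 min; depolarization read as fluorescence intensity at 590 nm.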
Tau filament bind – binders of human tau filaments; AID 596; Potency, µM (series often up to 57.1 µM), for the others: at the top dose activity change, negative = inhibition; P10636; recombinant tau filaments, thioflavin S fluorescence, 15 h; filaments grown with octadecylsulfate alongside compound; 71,000 compounds, 2% hits;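 also: % is scaled to controls: 0 for no effect and ±100 for the full control effect; actives lower thioflavin S fluorescence by blocking filaments or displacing dye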
Target sequence (P10636 whole entry, looked up): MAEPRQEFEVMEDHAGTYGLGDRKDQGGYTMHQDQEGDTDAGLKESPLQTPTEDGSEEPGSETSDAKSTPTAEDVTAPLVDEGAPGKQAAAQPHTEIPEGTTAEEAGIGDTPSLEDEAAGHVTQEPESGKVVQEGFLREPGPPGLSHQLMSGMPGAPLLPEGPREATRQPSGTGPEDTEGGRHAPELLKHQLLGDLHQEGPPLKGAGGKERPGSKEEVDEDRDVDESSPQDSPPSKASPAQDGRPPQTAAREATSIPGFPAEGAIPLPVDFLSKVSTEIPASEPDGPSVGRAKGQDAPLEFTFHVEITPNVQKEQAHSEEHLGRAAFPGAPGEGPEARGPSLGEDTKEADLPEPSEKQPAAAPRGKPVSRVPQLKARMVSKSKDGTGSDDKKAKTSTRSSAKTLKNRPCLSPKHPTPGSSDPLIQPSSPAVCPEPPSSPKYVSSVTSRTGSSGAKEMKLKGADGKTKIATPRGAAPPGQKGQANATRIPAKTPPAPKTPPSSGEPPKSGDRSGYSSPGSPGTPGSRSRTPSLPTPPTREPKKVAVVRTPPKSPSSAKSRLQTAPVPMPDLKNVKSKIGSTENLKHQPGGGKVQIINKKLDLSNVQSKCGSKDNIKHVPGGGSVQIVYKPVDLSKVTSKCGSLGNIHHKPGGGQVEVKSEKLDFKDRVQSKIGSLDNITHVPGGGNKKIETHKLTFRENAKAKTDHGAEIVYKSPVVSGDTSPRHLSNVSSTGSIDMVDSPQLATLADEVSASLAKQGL
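Thioflavine S fluorescence (ex 450, em 510 nm) reports filaments formed from 1 uM human tau plus 30 uM ODS over 15 h at 37 C (10 mM HEPES pH 7.4, 100 mM NaCl, 5 mM DTT); compounds displacing dye or blocking filaments lower signal.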
CRE Fsk mod – CRE-bla signaling modulation under forskolin stimulation | CHO CRE-bla reporter (cAMP response element driving beta-lactamase), forskolin EC10, beta-lactamase ratio | Potency, µM (series often up to 38.2 µM), without a hit: at the highest dose activity change, negative = inhibition, hits mostly activators | 71,000 compounds, 2.5% hits | AID 662; active = well fitted activation curve with a large enough effect in the signal ratio, with a control signal flat, not every such curve was filed as active; inconclusive = small, poorly fitted or top-dose-only effect, or effect the other way, or a change in a side signal; the % refers to the signal ratio; also: % of control where 0% means no effect
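CHO CRE-bla cells, overnight plating in Opti-MEM with 0.5% dialyzed FBS; cpd titration + EC10 NKH 477, 3 h 37 °C; CCF4 2 h RT; ex 405/em 460 vs 530 ratio → %Activity, AC50.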
TSHR ag – agonists of human thyroid stimulating hormone receptor | P16473 | HEK293-CNG-TSHR cells (CNG channel as cAMP sensor), membrane potential dye, cAMP | Potency, µM (doses to about 57.1 µM), for the others: top-dose activation, most hits filed as activators | 73,000 compounds, 0.48% hits | AID 926; active = well fitted activation curve with a large enough effect in the main read-out, with a control signal flat, not every such curve was filed as active; inconclusive = small, poorly fitted or top-dose-only effect, or a change in a side signal; inactive = no such curve, though single readings can be large or run the other way; % of control where 0% means no effect;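 also: the control signal comes from parental cells without the receptor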
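HEK 293 cells stably expressing TSHR and a modified CNG channel, with CNG-only parental cells as counterscreen, were preloaded 60 min at room temperature with membrane potential dye containing 100 uM RO 20-1724. Compound exposure was 30 min, and depolarization was read as fluorescence at 590 nm.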
ERK AVP inh – blocks ERK signaling stimulated by vasopressin | HEK293-V1b, vasopressin-stimulated pERK AlphaScreen | Potency, µM (titrated, usually from 57.5 µM), inactives show at the top dose activity, negative = inhibition, actives largely listed as inhibitors | 72,000 compounds, 0.99% hits | AID 995; also: % is scaled to controls: 0 for no effect and ±100 for the full control effect; nearly all actives have a fitted effect of over 55% in size
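HEK293 cells stably expressing V1b receptor, seeded overnight in 1% FBS, were treated with compounds for 30 min at 37C, then stimulated 5 min with 25 nM vasopressin; phospho-ERK read by AlphaScreen SureFire after lysis.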
Active calls of the source: *; ? = inconclusive; . = no result shown; [ ] = another dose, or the depositor's remark. Rows were chosen to be rich in hits. Some 7.4% of all compounds tested hit in one or more screens of this group. Unless noted, calls follow the shape of the dose curve; as a rule, active = well fitted curve in the direction sought with a large enough effect; inconclusive = small, poorly fitted or top-dose-only effect, or another doubt; inactive = no such curve, though single readings can be large; an effect the other way counts as inactive or inconclusive. Potency is read from the fitted curve at half-maximal effect.

SMILES	HEK293 cAMP ctrl	Tau filament bind	CRE Fsk mod	TSHR ag	ERK AVP inh
CC(C)(C)c1ccc(O)c(CN(Cc2cc(C(C)(C)C)ccc2O)C2CCCCC2)c1	22%[11.4 µM]	-13%[11.4 µM]	-5%[7.6 µM]	18%[11.4 µM]	17%[11.5 µM]
c1ccc(-n2cnc3cc(NCc4ccccn4)ccc32)cc1	-10%	2%	20%	-12%	-12%
CCCN1Cc2cccc(C(=O)Nc3ccc4c(c3)OCCO4)c2C1=O	-3%	41%	13µM*	3%	?
O=c1cc(-c2ccccc2)oc2c1ccc1ccccc12	32µM*	221%	?	?	32µM*
N/C(CC/C(N)=N/O)=N\O	0%[11.4 µM]	-2%[11.4 µM]	5%[7.6 µM]	7%[11.4 µM]	-3%[11.5 µM]
C#CCN1C(C)=C(C(=O)OC)[C@@H](c2cccc([N+](=O)[O-])c2)C(C(=O)OCC)=C1C	8%	-30%	6%	.	-5%
CC#N	-9%	3%	9%	2%	-4%
Cc1ccc(-c2nc(CSCC(=O)N3CCN(c4ccccn4)CC3)c(C)o2)cc1	?	41%	-11%	?	9%
COc1ccc(-c2nc3cnc(Nc4cccc(OC)c4)nc3n(C)c2=O)cc1	-11%	-4%	?	-8%	?
COc1ccc(CC[N@+]2(C)COc3cc4oc(=O)cc(C)c4cc3C2)cc1OC	8%[11.4 µM]	-4%[11.4 µM]	16%[7.6 µM]	1%[11.4 µM]	-11%[11.5 µM]
C=CCn1cnc2c(c1=O)c1nc3ccccc3nc1n2/N=C/c1ccccn1	-4%	?	2.5µM*	-10%	-24%
C/C(=C\C(=O)c1ccc(F)cc1)Nc1ccc(N2CCOCC2)cc1	0%	6.3µM*	-5%	-4%	?
COC(=O)c1ccc(Oc2nc3c(c(=O)n(C)c(=O)n3C)n2CCC(C)C)cc1	16µM*	9%	2%	?	4%
c1cncc(-c2cc(-n3ccnc3)ncn2)c1	-4%	-25%	?	.	-12%
O=C1[C@@H]2[C@H]3[C@H](O)[C@H](O)C/C(=N/OCc4ccccc4)[C@H]3CC[C@H]2C(=O)N1c1ccc(F)cc1F	-8%[11.4 µM]	.	.	-7%[11.4 µM]	2%[11.5 µM]
CC1(C)c2ssc(=S)c2-c2ccccc2N1C(=O)c1ccco1	5%	3.2µM*	3%	-15%	13%
CCC(=O)Nc1nonc1-c1nc2ccccc2n1CC(C)C	25µM*	40%	0%	?	5%
CC(C)Nc1oc(-c2cccc3ccccc23)nc1C#N	-15%	36%	13µM*	-5%	-29%
Cc1nc(NC2CCCCC2)c2nc(-c3ccccc3)n(C(C)CN(C)C)c2n1 (configuration not stated)	?	-10%	1%	?	-12%
Clc1ccc(N2CCN(c3ncnc4c3oc3ccccc34)CC2)cc1	?	6%	-16%	?	16%
NCCSCc1ccccc1Cl	8%[11.4 µM]	-2%[11.4 µM]	2%[7.6 µM]	-5%[11.4 µM]	9%[11.5 µM]
Cc1onc(-c2ccccc2)c1C(=O)N1CCCN(C(=O)c2c(-c3ccccc3)noc2C)CC1	17%	2%	1%	22%	-7%
Cc1nnc(-n2cnc3ccccc32)c2ccccc12	-3%	-4%	-13%	4%	?
CCCC[C@@H]1C[C@H]1C(NC(=O)c1cccnc1)c1ccc(Cl)cc1 (some centres not stated)	25µM*	2%	-8%	?	?
O=C(c1ccccc1OCc1ccccc1Br)N1CCN(c2ncccn2)CC1	16µM*	-1%	0%	?	?
O=S(=O)(c1ccccc1)N1CCC2(CCCN(c3ccncc3)C2)CC1	20µM*	22%	23%	?	-11%
O=S(=O)(O)c1cc(O)c2c(N=Cc3ccccc3O)cc(S(=O)(=O)O)cc2c1	-6%[11.4 µM]	18%[11.4 µM]	?	-1%[11.4 µM]	5%[11.5 µM]
COc1ccc(-c2cc(C(=O)N3CCN(c4ccccn4)CC3)c3ccccc3n2)cc1	8%	30%	?	.	10µM*

Screens: PubChem BioAssay, National Center for Advancing Translational Sciences (NCATS)
